# Bioassay records: PubChem, National Center for Advancing Translational Sciences (NCATS)
# Rows were chosen to be rich in hits. Some 11% of all compounds tested hit in one or more screens of this group.
# PNC assembly inh: blocks assembly of the perinucleolar compartment. AID 2417. activity change (PNC), negative = inhibition, % at 10 µM. PC3M PTB-GFP, PNC prevalence imaging, 16 h; active compounds read low. actives 3.1% (n = 140,000);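 active = readout at or below -70, meaning at least 70% loss of cells showing the perinucleolar compartment, a nuclear body marking cancer cells; inconclusive = readout between -30 and a set limit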;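 note: plate controls were DMSO wells for no effect and camptothecin positive control wells for full effect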
#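 Read-out is percentage of cells bearing a perinucleolar compartment, from automated 20x imaging of fixed, Hoechst-stained PC3M PTB-GFP cells. Cells were seeded 4 h, then exposed 16 h to compound (23 nl of library stock) in duplicate plates.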
# HPGD block: inhibitors of human 15-hydroxyprostaglandin dehydrogenase (HPGD). Potency, µM, without a hit: top-dose activity change, negative = inhibition, usual class: inhibitors. AID 894. actives 4.3% (n = 150,000). purified HPGD, NADH fluorescence kinetic, PGE2 substrate; note: potency is the fitted concentration of half-maximal effect
# Target sequence (P15428 whole entry, looked up): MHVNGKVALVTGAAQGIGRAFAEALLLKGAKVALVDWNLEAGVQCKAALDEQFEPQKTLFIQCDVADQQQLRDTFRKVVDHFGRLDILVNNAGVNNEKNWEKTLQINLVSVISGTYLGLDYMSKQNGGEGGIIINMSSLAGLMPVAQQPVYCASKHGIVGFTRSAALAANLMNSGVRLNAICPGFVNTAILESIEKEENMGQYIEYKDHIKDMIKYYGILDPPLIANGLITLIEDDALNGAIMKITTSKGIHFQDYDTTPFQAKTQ
#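 20 nM HPGD preincubated 15 min at room temperature with compound in 50 mM Tris-HCl pH 8, 0.01% Tween 20. Started with 1 mM NAD+ and 30 uM prostaglandin E2; NADH fluorescence (360/450 nm) read 5 times over 30-s intervals, last minus first.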
# ALDH1A1 block: blocks purified human ALDH1A1 activity. P00352. Purified ALDH1A1, NADH fluorescence, propionaldehyde substrate. Potency, µM (top dose mostly 75.3 µM), for inactives: at the top dose activity, negative = inhibition, hits mostly inhibitors. actives 7.3% (n = 220,000). AID 1030;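 note: potency is the fitted concentration of half-maximal effect; plate controls were no enzyme wells and a reference inhibitor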
# Numbers without * were called inactive; ? = inconclusive; . = no result given; [ ] = dose if it differs, or a comment. Unless noted, calls come from the whole dose curve; as a rule, active = well fitted inhibition curve with a large enough effect (not every such curve was filed as active); inconclusive = small, poorly fitted or top-dose-only effect, or another doubt; inactive = no such curve, though single readings can be large or run the other way. Unless noted, % is set by controls: 0 for no effect and ±100 for the full control effect.
SMILES,PNC assembly inh,HPGD block,ALDH1A1 block
COc1ccc(OC)c(C2CC(=O)N3CN(c4ccccc4F)CSC3=C2C#N)c1 (configuration not stated),7,25µM*,4µM*
CCn1c(SCC(=O)Nc2ccc3c(c2)c2ccccc2n3CC)nnc1-c1cnccn1,4,-1%,12%
O=C(Nc1nccs1)C1(S(=O)(=O)c2ccc(Cl)cc2)CC1,-11,.,11µM*
COc1cc(OC)cc(-c2nnc(Sc3ccc(C=O)cc3[N+](=O)[O-])o2)c1,-27,14µM*,2µM*
O=C(COc1cc(Cl)c(Cl)cc1Cl)N1CCN(c2ccccn2)CC1,.,.,7%
CS(=O)(=O)N(Cc1ccc(Cl)cc1)c1ccc(C(=O)Nc2cccnc2)cc1,?,-10%,0%
CCOC(=O)c1[nH]c2ccccc2c1NC(=S)Nc1cccc(C)c1,22,-20%,?
Cc1cc(C)c(NC(=O)Nc2ccccc2)c(Cl)c1,-114*,-5%,1%
Cc1ccccc1/C(N)=N/O,2,-11%,12%
COc1ccc(S(=O)(=O)N2CCCC(C(=O)NCc3ccncc3)C2)cc1 (configuration not stated),?,-11%,3%
O=S(=O)(Nc1cccc(S(=O)(=O)N2CCOCC2)c1)c1ccc2c(c1)OCCO2,.,.,25µM*
COc1ccc(N=C/C=C2\C=C(c3ccccc3)OC(C)(C)O2)cc1,-15,-29%,2.2µM*
CC(NC1CCCC1)C(=O)Nc1ccccc1-c1ccccc1 (configuration not stated),13,-1%,?
COc1ccccc1/C=C/C(=O)N1CCOCC1,51,?,1%
N#CC(C(=O)NC1CCCCC1)=C1CCCCC1,?,-6%,-6%
Cc1ccccc1Cn1cnc2c(nnn2Cc2ccc(F)cc2)c1=O,?,-10%,1%
N/C(=N\OC(=O)Nc1ccccc1)c1ncc(C(F)(F)F)cc1Cl,?,-12%,?
C[C@@H](C1[C@@H](O)CC2C3C=CC4C[C@@H](O)CC[C@]4(C)[C@H]3CC[C@@]21C)[C@@H]1CCCCN1 (some centres not stated),.,-8%,4%
CC(=O)c1cccc(S(=O)(=O)NC2CC2)c1,-4,-12%,?
Cc1ccc(Cl)cc1N1CCN(CC(=O)Nc2ccc3[nH]c(=O)[nH]c3c2)CC1,-8,-7%,22µM*
CCOC(=O)C1=C(C)N[C@@]2(O)c3ccccc3C(=O)[C@@]12O,38,-7%,32µM*
COc1ccc(C(=O)NN2C(=O)C3CCC(C)(C2=O)C3(C)C)cc1 (configuration not stated),110,-11%,2%
COc1ccc(S(=O)(=O)N2N=C(c3ccc(NS(C)(=O)=O)cc3)CC2c2ccco2)cc1 (configuration not stated),.,.,22µM*
Cc1ccc(NC(=O)COC(=O)[C@H](C)N2C(=O)C3CC=CCC3C2=O)cc1S(=O)(=O)N(C)C (some centres not stated),.,.,-4%
COC(=O)CN1C(=S)N(c2ccc(Cl)cc2)C(=O)C1CC(=O)Nc1ccc(F)cc1 (configuration not stated),?,-14%,?
SMILES,PNC assembly inh,HPGD block,ALDH1A1 block
Cc1ccc(NC(=O)CN2C(=O)N/C(=C/c3ccco3)C2=O)cc1,55,-20%,25µM*
Cc1cc(=O)[nH]c(/N=C(\N)Nc2ccc(Cl)cc2)n1,.,-7%,-8%[13.5 µM]
COc1ccccc1NC(=O)CSc1nnnn1-c1ccc(C)cc1,?,-4%,6%
COC(=O)c1[nH]c2ccc(F)cc2c1NC(=O)CCN1CC(C)OC(C)C1 (configuration not stated),-89*,?,?
COCCNC(=O)c1cn(C)c2ccccc2c1=O,.,.,3.5µM*
CCn1c(SCC(=O)NCc2ccco2)nnc1-c1ccncc1,.,.,-4%
CCC(C)C(=O)OC1CC(O)C=C2C=CC(C)C(CCC(O)CC(O)CC(=O)O)C21 (configuration not stated),.,-9%,-1%
O=C(CN1C(=O)C2(OCCO2)c2ccccc21)c1ccc(F)cc1,?,-3%,-9%
CCC(C)(C)n1nnnc1C(c1ccccc1)N1CCN(Cc2ccccc2)CC1 (configuration not stated),.,.,1%
Cc1cccc(-n2c(=O)[nH]c3c(C(N)=O)nc(C(C)C)nc32)c1,-100*,?,-15%
C(=N\n1cnnc1)/c1cn(Cc2ccccc2)c2ccccc12,-5,-18%,13µM*
Cc1cccc(CNc2ncncc2-c2ccc3c(c2)OCO3)c1,.,?,-15%
O=C(CCCN1C(=O)c2cccc3cccc(c23)C1=O)Nc1ccon1,.,.,-1%
COc1ccc(-c2nn(CCC(=O)O)cc2/C=C2\SC(N)=NC2=O)cc1,35,11µM*,4%
O=C(NCc1ccc(C(F)(F)F)cc1)C12CN(Cc3ccccc3)CC1C(c1cccc([N+](=O)[O-])c1)=NO2 (configuration not stated),19,-19%,?
Cc1noc(C)c1COc1ccc(C(=O)NCC2CCCO2)cc1 (configuration not stated),43,?,-4%
CCc1ccc(NC(=O)C2CC(=O)Nc3ncnn32)cc1 (configuration not stated),20,-9%,25µM*
O=[N+]([O-])c1ccc(Sc2ccccc2)nc1,3,-5%,-8%
O=C(O)CCS(=O)(=O)c1nc(-c2cccs2)cc(C(F)(F)F)n1,0,?,?
Cc1nc2cc(C(=O)NCc3cccnc3)ccc2n1-c1ccc(F)cc1F,.,.,2%
COc1ccc(C(=O)NNc2ccccc2)cc1,18,-18%,28µM*
CCOC(=O)c1snc(-c2ccc(F)cc2)c1N,30,?,10µM*
CCOC(=O)C1CC(c2ccccc2)=NNC1=O (configuration not stated),.,.,-7%
C=C1C[C@@]23C[C@@]1(O)CC[C@@H]2[C@]12C=C[C@@H](O)[C@](C)(C(=O)O1)[C@@H]2[C@@H]3C(=O)O,.,-5%,6%
COc1cc(NC(=O)CSc2nccc(C)n2)c(C)cc1[N+](=O)[O-],1,-10%,-9%
SMILES,PNC assembly inh,HPGD block,ALDH1A1 block
N#Cc1c(-c2ccccc2)c(C#N)c2nc3ccccc3n2c1N,?,-13%,?
Cc1cccc(C)c1NC(=O)NC1(C(=O)NCCN2CCOCC2)CCCCC1,.,.,5%
CCOc1cc([N+](=O)[O-])cc2c1C(=O)Nc1ccccc1O2,.,.,1%
O=C(NCc1ccco1)c1cccc2c1C(=O)N(C1CCCCC1)C2,-100*,-16%,8%
NC(N)=N/N=C/c1cccc([N+](=O)[O-])c1O,.,.,-1%
O=C(NC1CCCC1)c1nc2c(nnn2Cc2ccccc2Cl)c(=O)[nH]1,20,?,-2%
CCC(C)NC(=O)COC(=O)c1oc2ccccc2c1CSc1ccc(Cl)cc1 (configuration not stated),-12,-7%,9%
CC(C)(Oc1ccc(Cl)cc1)C(=O)OCn1nnc2ccccc2c1=O,?,?,5µM*
CCN(CC)S(=O)(=O)c1ccc(OC)c(NC(=O)c2cc(C)on2)c1,.,.,-10%
